{
  "source": "PubChem BioAssay (NCATS)",
  "note": "Results filed as inconclusive are left out. Activity calls are given as the source filed them. Calls follow the shape of the dose curve; as a rule, active = well fitted inhibition curve with a large enough effect; inconclusive = small, poorly fitted or top-dose-only effect; inactive = no such curve, though single readings can be large or run the other way.",
  "data": [
    {"assay": "qHTS assay for measurement of the activity of small molecule inhibitors on Zika virus induced Caspase-3 activity in human iPSC derived neural progenitor cells (hNPCs) (AID 1224857); also: % of control where 0% means no effect; nearly all actives have a fitted effect of over 65% in size", "conditions": "hNPCs ZIKV-induced caspase-3/7, Caspase-Glo luminescence, 6 h; series mostly up to 45.7 µM; activity change, negative = inhibition: at the top concentration", "procedure,_shortened": "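Percent inhibition of virus-induced caspase-3/7 luminescence (Caspase-Glo), scaled between uninfected cells and Zika-infected cells. hNPCs received compound 1 hr before ZIKV at 2 FFU/cell, with 6 hours infection at 37 C.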", "values": [
      {"compound": "O=[N+]([O-])/C=C/c1ccc2c(c1)OCO2", "activity change, negative = inhibition": "-7.23% (inactive)"},
      {"compound": "CCCN(CCC)[C@@H]1CCc2cccc(O)c2C1", "activity change, negative = inhibition": "15.7% (inactive)"},
      {"compound": "N=C(N)c1ccc(CS(=O)(=O)F)cc1", "activity change, negative = inhibition": "11.1% (inactive)"},
      {"compound": "c1ccc2c(c1)[I+]c1ccccc1-2", "activity change, negative = inhibition": "58% (inactive)"},
      {"compound": "NC(N)=NOCC[C@H](N)C(=O)O", "activity change, negative = inhibition": "-6.5% (inactive)"},
      {"compound": "NC(=O)c1ccc(OCC(O)CN2CC=C(c3ccc(F)cc3)CC2)cc1", "note": "(centres undefined)", "activity change, negative = inhibition": "-2.99% (inactive)"},
      {"compound": "NC(=O)CI", "activity change, negative = inhibition": "-11.7% (inactive)"},
      {"compound": "CCCN1CCc2cc(O)cc3c2[C@H]1Cc1ccc(O)c(O)c1-3", "activity change, negative = inhibition": "-3.33% (inactive)"},
      {"compound": "NCC(CP(=O)(O)O)c1ccc(Cl)cc1", "note": "(centres undefined)", "activity change, negative = inhibition": "-5.7% (inactive)"},
      {"compound": "O=C1CC[C@@]2(O)C3Cc4ccc(O)c5c4C2(CCN3CC2CC2)[C@H]1O5", "note": "(some centres undefined)", "activity change, negative = inhibition": "12.3% (inactive)"},
      {"compound": "CN1CCc2cc(O)cc3c2[C@H]1Cc1ccc(O)c(O)c1-3", "activity change, negative = inhibition": "14.1% (inactive)"},
      {"compound": "C[C@H](N)CN1CCc2ccc(Br)cc21", "activity change, negative = inhibition": "-6.96% (inactive)"},
      {"compound": "COc1ccc2[nH]c3c(c2c1)CCNC3", "activity change, negative = inhibition": "17.1% (inactive)"},
      {"compound": "C[C@]12Cc3cn4c(nc3C=C1CCC1C2CC[C@@]2(C)[C@H]1CC[C@@]2(O)C#N)nc1ccccc14", "note": "(some centres undefined)", "activity change, negative = inhibition": "-3.28% (inactive)"},
      {"compound": "O=P(O)(O)C(Cl)(Cl)P(=O)(O)O", "activity change, negative = inhibition": "-11.9% (inactive)"},
      {"compound": "CCCn1c(=O)c2[nH]c(C3CCCC3)nc2n(CCCOC(=O)c2ccc(S(=O)(=O)F)cc2)c1=O", "activity change, negative = inhibition": "-3.12% (inactive)"},
      {"compound": "Cc1sc2ccccc2c1CC1=NCCN1", "activity change, negative = inhibition": "-9.22% (inactive)"},
      {"compound": "CO[C@H]1CC=C2CCN3CCC4=C(CC(=O)OC4)[C@]23C1", "activity change, negative = inhibition": "-16.6% (inactive)"},
      {"compound": "Ic1ccccc1CNC1C2CCN(CC2)C1C(c1ccccc1)c1ccccc1", "note": "(centres undefined)", "activity change, negative = inhibition": "-7.25% (inactive)"},
      {"compound": "O=S1(=O)N(CCN2CC=C(c3c[nH]c4cc(F)ccc34)CC2)c2cccc3c2N1CCC3", "activity change, negative = inhibition": "62% (inactive)"},
      {"compound": "NC(Cc1cc(O)c(O)cc1O)C(=O)O", "note": "(centres undefined)", "activity change, negative = inhibition": "56.8% (inactive)"},
      {"compound": "COc1ccc2[nH]cc(CCN)c2c1", "activity change, negative = inhibition": "-2.95% (inactive)"},
      {"compound": "C[C@H](N)Cc1cccc(C(F)(F)F)c1", "activity change, negative = inhibition": "19% (inactive)"},
      {"compound": "N[C@@]1(C(=O)O)CC[C@@H](C(=O)O)C1", "activity change, negative = inhibition": "7.43% (inactive)"},
      {"compound": "c1ccc2c(N3CCNCC3)cccc2c1", "activity change, negative = inhibition": "19.6% (inactive)"},
      {"compound": "NCC(O)c1cc(O)c(O)cc1F", "note": "(centres undefined)", "activity change, negative = inhibition": "4.59% (inactive)"},
      {"compound": "C[N+]1(C)[C@@H]2CC(OC(=O)[C@H](CO)c3ccccc3)C[C@H]1[C@H]1O[C@@H]12", "note": "(some centres undefined)", "activity change, negative = inhibition": "24.4% (inactive)"},
      {"compound": "NCCc1ccc(S(=O)(=O)F)cc1", "activity change, negative = inhibition": "-11.7% (inactive)"},
      {"compound": "CCCCCCCCCCCCCC(=O)O[C@@H]1[C@@H](C)[C@@]2(O)[C@@H](C=C(CO)C[C@@]3(O)C(=O)C(C)=C[C@@H]23)C2C(C)(C)[C@@]21OC(C)=O", "note": "(some centres undefined)", "activity change, negative = inhibition": "-2.46% (inactive)"},
      {"compound": "COc1ccc(OC)c(C(O)C(C)N)c1", "note": "(centres undefined)", "activity change, negative = inhibition": "16.8% (inactive)"},
      {"compound": "CN1CCc2cccc(Cl)c2CC1", "activity change, negative = inhibition": "19.7% (inactive)"},
      {"compound": "NCCCP(=O)(O)O", "activity change, negative = inhibition": "0.853% (inactive)"},
      {"compound": "CC1(C(=O)O)C2CCC(O2)C1(C)C(=O)O", "note": "(centres undefined)", "activity change, negative = inhibition": "-6.98% (inactive)"},
      {"compound": "CCn1cnc2c(Nc3cccc(Cl)c3)nc(N[C@@H]3CCCC[C@@H]3N)nc21", "activity change, negative = inhibition": "27.5% (inactive)"}
    ]}
  ]
}
